The results in this text go back to PubChem BioAssay AID504850 (National Center for Advancing Translational Sciences (NCATS), 2011).

Molecules are shown by their SMILES. In all, about 2,300 compounds went through this assay and about 1,200 (52%) were called active. About 34% were inconclusive and are not listed. Calls follow the shape of the dose curve; as a rule, active = well fitted inhibition curve with a large enough effect; inconclusive = small, poorly fitted or top-dose-only effect, or effect the other way; inactive = no such curve, though single readings can be large or run the other way. So high a share suggests a set chosen from earlier hits. Some of the results follow.
Potency is read from the fitted curve at half-maximal effect.

The assay is described as follows: Confirmation screen for delayed death inhibitors of the malarial parasite plastid, 48 hour incubation. Also: nearly all actives have a fitted effect of over 65% in size. The following applies: P. falciparum-infected erythrocytes, luciferase growth; series mostly up to 28.7 µM. The text has this: The goal of this screen is to discover new antimalarial compounds that act by inhibiting the development of the apicoplast in the malarial parasite Plasmodium falciparum. The biochemical processes that make this organelle essential for erythrocytic stage parasites are not well understood. However, antibiotics, such as azithromycin and tetracycline, which target the apicoplast translational machinery, have a potent antimalarial effect. […] We have developed a cell-based assay that measures parasite growth based on the expression of an integrated copy of a firefly luciferase reporter. To detect small molecules that cause this "delayed death phenotype, erythrocytes infected with the luciferase-expressing parasites were incubated with compounds for either one or two generations, corresponding to 48 and 96 hours, respectively. Compounds that inhibit parasite growth in the second generation, but not the first, should be enriched in antimalarials that target the apicoplast. Growth inhibition is detected by a decrease in luciferase activity. MLPCN Grant: R21 NS059500 Assay Provider: David Fidock and Eric Ekland, Columbia University Keywords: NIH Roadmap, MLPCN, MLI, MLSMR, qHTS, NCGC, qHTS, malaria, luciferase, viability
Four microliters of culture medium (RPMI 1640 with 0.5% w/v Albumax (GIBCO), 24 mM sodium bicarbonate and 10 ug/mL gentamycin) were dispensed by a Multi-drop Combi into white solid 1536-well plates (Grenier) and 23 nL compound was added by a pin tool. Four microliters of infected erythrocytes (2% hematocrit, 0.1% parasitemia final concentration) in culture medium were dispensed and the plates incubated for 48 hours at 37 C in 5% CO2. Two microliters of luciferase detection reagent was added and luminescence was detected by a ViewLux (PerkinElmer) reader.
For `CCc1ccc(OCCNC(=O)c2ccccc2SCc2ccccc2)cc1`, the Potency was 14.1 µM (active).

As for `CC1CCN(C(=O)C2CCCN(c3ncnc4c3nc3n4CCCCC3)C2)CC1` (stereo unspecified), the Potency was 14.1 µM (active).

With `O=C(N1CCOCC1)N1c2ccccc2Sc2ccccc21`, the Potency result is “inactive”.

For `O=C(NNc1c2ccccc2nc2ccccc12)C(O)c1ccccc1` (stereo unspecified), the Potency is 12.6 µM (active).

Consider `CCOc1ccc(CNC(=O)c2cc3oc4ccccc4c3n2C)cc1`, for which the Potency entry was “inactive”.

Take `C=CCNC(=O)CSc1nc2sc3c(c2c(=O)n1CCCOC)CCC3`: the Potency was 12.6 µM (active).

As for `COc1ccc(S(=O)(=O)N2CCCN(S(=O)(=O)c3ccc(OC)c(C)c3)CC2)cc1C`, the Potency is 14.1 µM (active).

For the compound `CCOC(=O)c1c(S(=O)(=O)NCC(=O)N2CCN(c3ccccc3OC)CC2)c(C)n(C)c1C`, the Potency is 12.6 µM (active).

Take `CCOC(=O)c1c(-c2ccc(F)cc2)csc1NC(=O)c1c(-c2ccccc2)noc1C`: the Potency was 8.91 µM (active).

In the case of `CCOC(=O)c1c(-c2ccc(C)cc2C)csc1NC(=O)CSc1nnnn1C`, the Potency is 4.47 µM (active).

With `CC(C)Cc1ccc(C(=O)Nc2ccc(Cc3ccncc3)cc2)o1`, the Potency is 12.6 µM (active).

Consider `CN(CCCNC(=O)c1ccc(CS(=O)c2ccc(Br)cc2)o1)Cc1ccccc1` (stereo unspecified), for which the Potency was 8.91 µM (active).

For `COc1ccc(NC(=O)c2cccc(NC(=O)c3ccccc3)c2)c(OC)c1`, the Potency is 11.2 µM (active).

Take `OC1CCN(c2c3c(nc4cc(-c5ccc(Cl)cc5)nn24)CCC3)CC1`: the Potency is 7.08 µM (active).

`Cc1nc(-c2ccc(S(=O)(=O)N3CCCN(CCc4ccccc4)CC3)s2)cs1`: the Potency was 10 µM (active).

Regarding `O=C(c1ccc(S(=O)(=O)Cc2ccccc2Cl)c([N+](=O)[O-])c1)N1CCOCC1`, the Potency is 10 µM (active).

In the case of `COc1ccc(C(C)=O)cc1CSc1nc2ccccc2c(=O)n1-c1ccccc1C`, the Potency was 7.08 µM (active).

Take `CCOc1ccccc1CN1C(=O)NC(C)(c2ccccc2)C1=O` (stereo unspecified): the Potency entry is “inactive”.

Consider `COc1cc2c(cc1NC(=O)c1ccc(C(C)(C)C)cc1)CCCC2`, for which the Potency was 11.2 µM (active).

On to `CCc1ccc(NC(=O)CSc2nc3n[nH]c(C)c3c(=N)n2-c2cccc(OC)c2)cc1`, for which the Potency is 5.62 µM (active).

`Cc1c(CCO)sc[n+]1CC(=O)OCCC12CC3CC(CC(C3)C1)C2`: the Potency was 8.91 µM (active).

For the compound `O=[N+]([O-])c1ccc(Sc2cccc3cccnc23)c([N+](=O)[O-])c1`, the Potency was 4.47 µM (active).

Consider `COc1ccccc1/C=C/C(=O)/C=C/c1ccccc1O`, for which the Potency was 1.41 µM (active).

Turning to `O=C(COC(=O)C1C2CC3OC(=O)C1C3C2)Nc1ccccc1` (stereo unspecified), the Potency entry is “inactive”.

On to `Cc1ccc(C(=O)C(C(=O)/C=C/c2ccccc2)=C2SCCCS2)cc1`, for which the Potency was 14.1 µM (active).

On to `COc1ccc(-n2c(C)cc(C(=O)Cn3c(NCCO)nc4ccccc43)c2C)cc1`, for which the Potency was 12.6 µM (active).

`C[C@@H]1CCC2[C@@H](C)[C@@H](O)O[C@@H]3O[C@@]4(C)CC[C@@H]1[C@@]23OO4` (stereo partly specified): the Potency is 0.0251 µM (active).

As for `Cc1cccc(NC(=S)/N=C(\N)Nc2nc(C)c3ccccc3n2)c1`, the Potency was 12.6 µM (active).

In the case of `C=CCn1c(SCc2cc(=O)n3cc(C)ccc3n2)nnc1-c1ccc(F)cc1`, the Potency is 14.1 µM (active).

For the compound `Cc1nn(Cc2ccccc2Cl)c(C)c1C(=O)Nc1nnc(C2CC2)s1`, the Potency was 11.2 µM (active).

For the compound `O=C(CCl)Nc1ccc(S(=O)(=O)Nc2nccs2)cc1`, the Potency is 2.24 µM (active).

For the compound `CC[C@]1([C@H]2O[C@@H]([C@@H]3O[C@](O)(CO)[C@@H](C)C[C@H]3C)C[C@H]2C)CC[C@@H]([C@]2(C)CC[C@@]3(C[C@@H](O)[C@@H](C)[C@@H]([C@H](C)[C@H](OC)[C@H](C)C(=O)O)O3)O2)O1`, the Potency is 0.141 µM (active).

For the compound `CCN(CC)S(=O)(=O)c1ccc(C2=NOC3(C2)N(C)c2ccccc2C3(C)C)cc1` (stereo unspecified), the Potency is 12.6 µM (active).

For `Cc1ccc2c(c1)c1c3n2CCN(C(=O)CCl)C3CCC1` (stereo unspecified), the Potency was 12.6 µM (active).

Regarding `CCOc1ccc2nc(C)cc(Nc3cccc([N+](=O)[O-])c3)c2c1`, the Potency is 2 µM (active).

For `OC1(c2cccs2)CN(c2ccc(Br)cc2)C2=[N+]1CCCS2` (stereo unspecified), the Potency was 12.6 µM (active).

As to `COc1cccc(NC(=O)CSc2nc3n[nH]c(C)c3c(=N)n2-c2cccc(OC)c2)c1`, the Potency was 7.94 µM (active).

Turning to `O=c1[nH]c(C(F)(F)F)nc2ccc3ccccc3c12`, the Potency entry is “inactive”.

On to `O=C(NCc1ccc2[nH]c3c(c2c1)CCCC3)c1ccc(S(=O)(=O)N2CCCC2)cc1`, for which the Potency is 15.8 µM (active).

For the compound `Cc1ccc(NC(=O)CSc2cccc3cccnc23)c(C)c1`, the Potency result is “inactive”.

On to `O=C(COc1cc2oc(=O)c3c(c2cc1Cl)CCC3)NCC(O)c1ccccc1` (stereo unspecified), for which the Potency was 11.2 µM (active).

Turning to `CCOc1c(Cl)cc(C(=O)Nc2ccccc2C(=O)O)cc1Cl`, the Potency result is “inactive”.

As to `COc1ccccc1NC(=S)NCc1cccs1`, the Potency entry was “inactive”.

In the case of `Cc1cc([N+](=O)[O-])ccc1NC(=O)CSc1nncn1-c1cccnc1`, the Potency result was “inactive”.

With `Cc1ccc2c(c1)N(CCC(=O)NCc1ccco1)C(=O)CO2`, the Potency entry is “inactive”.

Turning to `O=C(Nc1ccc(N2CCCCC2)c(Cl)c1)c1cccnc1`, the Potency is 11.2 µM (active).

As for `Cc1ccc(NC2=C/C(=N\S(=O)(=O)c3cccs3)c3ccccc3C2=O)c(C)c1`, the Potency is 0.282 µM (active).

For `Cc1c(OCC(=O)NCC(O)c2ccccc2)ccc2c3c(c(=O)oc12)CCC3` (stereo unspecified), the Potency is 14.1 µM (active).

On to `OCC1(CCOc2ccccc2)CCN(Cc2nc3ccc(F)cc3[nH]2)CC1`, for which the Potency is 12.6 µM (active).

`Oc1ccc(Cl)cc1CNc1cnc2ccccc2c1`: the Potency is 12.6 µM (active).

In the case of `Cc1ccc(S(=O)(=O)Nc2cccc3ncccc23)s1`, the Potency is 5.01 µM (active).

As to `COc1ccc(NC(=O)c2cc([N+](=O)[O-])ccc2N2CCN(C)CC2)cc1`, the Potency result was “inactive”.

As to `O=C(Nc1cccc(Br)c1)c1ccc2snnc2c1`, the Potency result was “inactive”.

On to `CC(Oc1cccc(Cl)c1)C(=O)Nc1cc(S(=O)(=O)N2CCOCC2)ccc1N1CCCCC1` (stereo unspecified), for which the Potency is 5.01 µM (active).

Consider `CN(C)c1ccc(NC(=S)NC23CC4CC(CC(C4)C2)C3)cc1`, for which the Potency is 12.6 µM (active).

Consider `Cc1ccc(S(=O)(=O)N2CCN(C(=O)c3ccc(Br)o3)CC2)c(C)c1`, for which the Potency is 10 µM (active).

On to `CCOC(=O)Nc1ccc2c(CNC(C)c3ccccc3OC)cc(=O)oc2c1` (stereo unspecified), for which the Potency is 14.1 µM (active).

With `C=CCNC(=O)c1onc(CSc2ccccc2CC)c1C(=O)O`, the Potency entry was “inactive”.

For the compound `O=S(=O)(c1cnc[nH]1)N1CCN(C(c2ccc(F)cc2)c2ccc(F)cc2)CC1`, the Potency was 11.2 µM (active).

For `CCC[C@H]1C[C@H](C(=O)N[C@@H]([C@H]2O[C@@H](SC)[C@@H](O)[C@@H](O)[C@@H]2O)[C@H](C)Cl)N(C)C1`, the Potency is 0.631 µM (active).

On to `CN(c1ccccc1)S(=O)(=O)c1cc(C(=O)N2CCN(c3ncccn3)CC2)ccc1Cl`, for which the Potency is 11.2 µM (active).
